Among all 140,000 compounds or so, about 4,300 (3.1%) were called active. Inconclusive results (about 21%) are left out.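 Rule for the calls: active = readout at or below -70, meaning at least 70% loss of cells showing the perinucleolar compartment, a nuclear body marking cancer cells; inconclusive = readout between -30 and a set limit; inactive = the rest.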 The full list was thinned out, with actives kept by preference.
Assay: High Content Assay for Compounds that inhibit the Assembly of the Perinucleolar Compartment;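 note: plate controls were DMSO wells for no effect and camptothecin positive control wells for full effect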
Conditions: PC3M PTB-GFP, PNC prevalence imaging, 16 h; at 10 µM; stronger effect = lower value
In short: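 Read-out is percentage of cells bearing a perinucleolar compartment, from automated 20x imaging of fixed, Hoechst-stained PC3M PTB-GFP cells. Cells were seeded 4 h, then exposed 16 h to compound (23 nl of library stock) in duplicate plates.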
In the case of `O=C(NCc1ccccc1Cl)C1CCC(CNc2c(N3CCCCC3)c(=O)c2=O)CC1` (stereo unspecified), the activity change (PNC), negative = inhibition is reported as 42.7% (inactive). With `CC(=O)NC1C(Oc2ccc(C)cc2)OC2COC(c3ccco3)OC2C1O` (stereo unspecified) the activity change (PNC), negative = inhibition was -119% (active). In the case of `O=S(=O)(NCCSc1ccccn1)c1ccc(Cl)cc1`, the activity change (PNC), negative = inhibition is reported as 47.1% (inactive). In the case of `CC(=O)Nc1ccc(S(=O)(=O)NC(C)C(=O)OCC(=O)NC2CCCC2)cc1` (stereo unspecified), the activity change (PNC), negative = inhibition is reported as 5.59% (inactive). With `Cc1nn(Cc2ccc(F)cc2)c(C)c1NC(=O)c1noc2c1CCc1ccccc1-2` the activity change (PNC), negative = inhibition was -5.67% (inactive). For `O=C(NCCc1ccccc1)C1CCC(Cn2c(=O)c3ccccc3n(Cc3cccnc3)c2=O)CC1` (stereo unspecified), the activity change (PNC), negative = inhibition was 13.2% (inactive). In the case of `Cc1nc(NCc2ccccc2)c(C(N)=O)c2c1COC(C)(C)C2`, the activity change (PNC), negative = inhibition is reported as -122% (active). In the case of `Cc1ccc(CNC(=O)C2CC(c3ccccc3[N+](=O)[O-])=NO2)o1` (stereo unspecified), the activity change (PNC), negative = inhibition is reported as -9.83% (inactive). With `Cc1[nH]c2ccccc2c1/C=N\NC(=O)Cn1nnc(-c2ccccc2)n1` the activity change (PNC), negative = inhibition was 40.3% (inactive). For `Cc1ccc(N2CCN(c3ccc(C)cc3)C2c2ccccn2)cc1`, the activity change (PNC), negative = inhibition was -81.6% (active). For `NC1=NC(=O)C(Cc2cccc(Cl)c2)S1` (stereo unspecified), the activity change (PNC), negative = inhibition was 22.5% (inactive). In the case of `CCC(=O)Nc1c(S(=O)(=O)c2ccccc2)c2nc3ccccc3nc2n1Cc1ccccc1`, the activity change (PNC), negative = inhibition is reported as 8.42% (inactive). With `Cc1ccc2c(c1)C(c1ccccc1)N(C(=O)c1ccc(S(=O)(=O)N3CCOCC3)cc1)CC(=O)N2` (stereo unspecified) the activity change (PNC), negative = inhibition was 7.14% (inactive). In the case of `CCOC(=O)C1CCc2nc3ccccc3c(=O)n21` (stereo unspecified), the activity change (PNC), negative = inhibition is reported as -123% (active). With `Cc1ccc2c(Cl)c(C(=O)NCCCn3ccnc3)sc2c1` the activity change (PNC), negative = inhibition was -3.58% (inactive). In the case of `Cc1ccc(S(=O)(=O)NCc2csc(C)n2)c(C)c1`, the activity change (PNC), negative = inhibition is reported as 36.5% (inactive). With `Cc1ccc(-c2cc(C(=O)N/N=C/C=C/c3ccccc3)n[nH]2)o1` the activity change (PNC), negative = inhibition was -21.8% (inactive). In the case of `Cc1ccc(Oc2cc(NC(=O)CCCn3nc(C)c([N+](=O)[O-])c3C)cc([N+](=O)[O-])c2)cc1`, the activity change (PNC), negative = inhibition is reported as 5% (inactive). With `COc1ccc(/C(N)=N/OC(=O)Oc2ccccc2)cc1` the activity change (PNC), negative = inhibition was 13.5% (inactive). For `COc1ccc(Br)cc1C(=O)Nc1cccc(C)c1C`, the activity change (PNC), negative = inhibition was -16.5% (inactive). In the case of `N#CCOc1ccc(C2=NO[C@@H]3[C@@H]4C[C@@H]([C@H]5C(=O)N(c6ccc7c(c6)OCO7)C(=O)[C@@H]45)[C@H]23)cc1`, the activity change (PNC), negative = inhibition is reported as -91.1% (active). For `CCCCN(C)c1ccc([N+](=O)[O-])cc1`, the activity change (PNC), negative = inhibition was 22.3% (inactive). In the case of `COC(C(=O)Nc1ccc(C(C)=O)cc1)c1ccccc1` (stereo unspecified), the activity change (PNC), negative = inhibition is reported as -124% (active). In the case of `COc1ccc(C(=O)NNC(=S)NC(=O)c2ccccc2[N+](=O)[O-])cc1`, the activity change (PNC), negative = inhibition is reported as -4% (inactive). For `N#C/C(=C\c1ccccc1C(F)(F)F)C(=O)Nc1ccccc1F`, the activity change (PNC), negative = inhibition was -16.5% (inactive). For `COc1cc(C(=O)Nc2cc(C(F)(F)F)ccc2N2CCOCC2)ccc1O`, the activity change (PNC), negative = inhibition was 44.6% (inactive). For `CC(C)(C)n1nnc(CCc2nnn(C(C)(C)C)n2)n1`, the activity change (PNC), negative = inhibition was -91.9% (active). For `COc1ccccc1C1SCCN1C(=O)c1ccc([N+](=O)[O-])cc1` (stereo unspecified), the activity change (PNC), negative = inhibition was 15% (inactive). In the case of `CCCCN(CC)C(=S)Nc1ccc2nc3n(c(=O)c2c1)CCCCC3`, the activity change (PNC), negative = inhibition is reported as 41.2% (inactive). With `CC1Cc2ccccc2N1C(=O)CSc1nc2ccccc2o1` (stereo unspecified) the activity change (PNC), negative = inhibition was 31.3% (inactive). In the case of `CCOC(=O)CC(NC(=O)C1c2ccccc2Oc2ccccc21)c1ccc(C)cc1` (stereo unspecified), the activity change (PNC), negative = inhibition is reported as -19.2% (inactive). With `CCCCOc1ccc(C(=O)N/C(=C/C=C/c2ccccc2)C(=O)N2CCOCC2)cc1` the activity change (PNC), negative = inhibition was -12.2% (inactive). For `O=c1[nH]cnc2c1c(-c1ccccc1)cn2-c1ccc(F)cc1`, the activity change (PNC), negative = inhibition was -108% (active). With `N#CC1=C(N)Oc2c(sc3ccccc23)C1c1ccco1` (stereo unspecified) the activity change (PNC), negative = inhibition was -91.1% (active). With `COc1cccc(CNCCc2c[nH]c3ccccc23)c1OCc1ccccc1F` the activity change (PNC), negative = inhibition was 9.41% (inactive). With `COc1cc(/C=C(/NC(=O)c2ccc(Cl)cc2Cl)C(=O)O)cc(OC)c1OC` the activity change (PNC), negative = inhibition was -21.4% (inactive). With `COc1ccc(C(=O)Nc2c(Cl)cc(Cl)cc2C(=O)N2CCC(C)CC2)cc1` the activity change (PNC), negative = inhibition was -10.7% (inactive). For `CCCn1nc(NS(=O)(=O)c2ccccc2)c2cc3cc(C)ccc3nc21`, the activity change (PNC), negative = inhibition was 9.97% (inactive). For `CN(c1ccc(C(=O)NCCC2=CCCCC2)cc1)S(C)(=O)=O`, the activity change (PNC), negative = inhibition was 32.9% (inactive). For `Cc1ccc(N(C(=O)c2ccc(CN3CCOCC3)o2)C(C(=O)NCCC(C)C)c2cccs2)c(C)c1` (stereo unspecified), the activity change (PNC), negative = inhibition was 4.19% (inactive). With `CC(=O)Nc1ccc(NC(=O)C(C)OC(=O)c2ccccc2C(=O)c2ccc(Cl)c([N+](=O)[O-])c2)cc1` (stereo unspecified) the activity change (PNC), negative = inhibition was 14.8% (inactive). In the case of `CCc1ccc(NC(=O)CSc2nc3ccccc3c(=O)n2CCN2CCOCC2)cc1`, the activity change (PNC), negative = inhibition is reported as -23.7% (inactive). In the case of `Cn1c(=O)c2c(nc(SCC(=O)Nc3ccccc3N3CCCCC3)n2C)n(C)c1=O`, the activity change (PNC), negative = inhibition is reported as -26.8% (inactive). In the case of `O=C(Cc1cccs1)Nc1cccc(-c2nc3ccccc3[nH]2)c1`, the activity change (PNC), negative = inhibition is reported as 3.35% (inactive). In the case of `O=C(Nn1c(-c2ccccc2)nc2ccccc2c1=O)c1ccc([N+](=O)[O-])cc1`, the activity change (PNC), negative = inhibition is reported as 38.7% (inactive). With `CC(C)(C)CC(C)(C)NCC(O)COCCOc1ccc(Br)cc1` (stereo unspecified) the activity change (PNC), negative = inhibition was 6.23% (inactive). For `O=C(/C=C/c1ccc([N+](=O)[O-])cc1)NCCSCc1ccco1`, the activity change (PNC), negative = inhibition was 85.9% (inactive). For `COc1ccc(S(=O)(=O)N2CCC(C(=O)N3CCOCC3)CC2)cc1OC`, the activity change (PNC), negative = inhibition was -7.88% (inactive). In the case of `CSc1ccccc1NC(=O)c1cc(C2CC2)on1`, the activity change (PNC), negative = inhibition is reported as -108% (active). With `Cc1ccccc1N/C(SCc1ccc(Cl)cc1)=C(/C#N)C(N)=O` the activity change (PNC), negative = inhibition was -1.22% (inactive). In the case of `COc1ccc(Cc2nnc(N/N=C/c3ccccc3O)[nH]c2=O)cc1OC`, the activity change (PNC), negative = inhibition is reported as -84.6% (active). For `O=[N+]([O-])c1cccc(S(=O)(=O)N2CCCCCC2)c1`, the activity change (PNC), negative = inhibition was -7.16% (inactive). In the case of `CN(C)CCNC(=O)Cc1ccc([N+](=O)[O-])cc1`, the activity change (PNC), negative = inhibition is reported as 15.1% (inactive). With `Cc1cccc(C)c1NC(=O)C(c1ccccc1)N1CC(=O)Nc2ccccc21` (stereo unspecified) the activity change (PNC), negative = inhibition was 43.2% (inactive). With `COc1ccc(NC(=O)Nc2ccc3nc(C)c(C)nc3c2)cc1` the activity change (PNC), negative = inhibition was 5.41% (inactive). In the case of `CC(C)CNC(=O)COC(=O)/C=C/c1ccco1`, the activity change (PNC), negative = inhibition is reported as 0.199% (inactive). For `CCCCNc1nc2c(c(=O)n(C)c(=O)n2C)n1Cc1cccc(OC)c1`, the activity change (PNC), negative = inhibition was -17.3% (inactive). With `CCCCOC(=O)Cn1c(=N)n(CCN(CC)CC)c2ccccc21` the activity change (PNC), negative = inhibition was 33.2% (inactive). With `CC(C)NC(=S)N1CCN(C(c2ccccc2)c2ccccc2)CC1` the activity change (PNC), negative = inhibition was 12% (inactive). In the case of `Cc1nn(-c2ccccc2)c(Cl)c1/C=C/C(=O)c1ccc(O)cc1`, the activity change (PNC), negative = inhibition is reported as -91.6% (active). With `C/C(=N/NS(=O)(=O)c1ccccc1)c1ccc(NC(=O)C(F)(F)F)cc1` the activity change (PNC), negative = inhibition was 8.62% (inactive).

Source: PubChem BioAssay AID2417 (National Center for Advancing Translational Sciences (NCATS), 2010)
